Assay results taken from PubChem BioAssay AID1851 (National Center for Advancing Translational Sciences (NCATS), 2009).
Values joined by “and” are separate entries in the source; they are usually repeats but may differ in a detail not shown here. Equal values may be shown once. The campaign covered roughly 16,000 compounds. About 5,800 (36%) were called active. Inconclusive results (about 23%) are left out. Calls come from the whole dose curve; as a rule, active = well fitted curve in the direction sought with a large enough effect; inconclusive = small, poorly fitted or top-dose-only effect, or effect the other way; inactive = no such curve, though single readings can be large or run the other way. The list shows a part of the results. The source holds several records for some structures; these can differ, active in one and inactive in another.

biological target: Cytochrome P450 2C19 (Homo sapiens) (UniProt P33261); test: Cytochrome panel assay with activity outcomes; conditions: recombinant CYP, pro-luciferin dealkylation, luminescence, p450-cyp2c19; series mostly up to 57.1 µM
% is set by controls: 0 for no effect and ±100 for the full control effect.

Chain of Cytochrome P450 2C19 (Homo sapiens) (P33261 whole entry, looked up): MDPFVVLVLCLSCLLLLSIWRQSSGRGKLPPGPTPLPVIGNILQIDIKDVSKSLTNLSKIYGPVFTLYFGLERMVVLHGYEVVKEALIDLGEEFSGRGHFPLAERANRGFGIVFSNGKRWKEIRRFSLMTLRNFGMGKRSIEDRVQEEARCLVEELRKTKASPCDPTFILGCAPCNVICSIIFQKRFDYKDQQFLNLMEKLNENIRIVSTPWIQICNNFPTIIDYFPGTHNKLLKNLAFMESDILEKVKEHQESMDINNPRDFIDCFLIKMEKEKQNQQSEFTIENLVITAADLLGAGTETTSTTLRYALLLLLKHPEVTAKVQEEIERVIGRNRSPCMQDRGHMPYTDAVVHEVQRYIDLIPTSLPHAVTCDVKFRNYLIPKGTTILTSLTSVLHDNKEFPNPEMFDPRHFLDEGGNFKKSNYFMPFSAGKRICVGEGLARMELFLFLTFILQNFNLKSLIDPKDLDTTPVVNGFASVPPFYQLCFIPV

SMILES	activity, negative = inhibition	AC50
Clc1cnc(Oc2ccc(Oc3ncc(Cl)cc3Cl)cc2)c(Cl)c1	–	inactive
NCCc1ccc(S(=O)(=O)F)cc1	–	inactive
O=P(O)(O)c1ccccc1 (tested in a mixture with another compound)	41.3% [at 11.4 µM] (inactive)	–
O=C(O)[C@@H]1[C@H](C(=O)O)[C@]2(Cl)C(Cl)=C(Cl)[C@@]1(Cl)C2(Cl)Cl	-2.94% [at 11.4 µM] (inactive)	–
NC(=O)COc1c(F)cc(SCCNS(=O)(=O)c2ccccc2)cc1F	–	inactive
O=C(O)c1nn(Cc2ccc(Cl)cc2Cl)c2ccccc12	–	inactive
Cc1ccccc1OCCN=Cc1c(O)n(C)c(=O)n(C)c1=O	–	10000 nM (active)
O=C(Oc1ccccc1)N1CCC2(CCCN(C(c3ccccc3)c3ccccc3)C2)CC1	–	inactive
O=C(Nc1ccccc1)N1CCC2(CC1)CCN(C(=O)Oc1ccccc1)CC2	–	inactive
Cc1nc2ccccc2c(=O)n1-n1cnnc1	–	inactive
C[C@@H]1[C@@H]2Cc3ccc(O)cc3[C@@]1(C)CCN2CC1CC1	–	inactive
CCN(CC)C(=O)N[C@H]1C[C@H]2c3cccc4[nH]cc(c34)C[C@@H]2N(C)C1	–	inactive
C=CCO[C@@H](Cn1ccnc1)c1ccc(Cl)cc1Cl	–	10 nM (active)
CCC1=C(C[C@H]2NCCc3ccccc32)C[C@@H]2c3cc(OC)c(OC)cc3CCN2C1	-23.2% [at 11.4 µM] (inactive)	–
NCc1cc(=O)[nH]o1	–	inactive
CCCn1c(C)c(C(=O)c2ccc3ccccc3c2)c2ccccc21	–	2000 nM (active)
Cc1[nH]c2ccc(O)cc2c1CCN	–	inactive and 7.94 µM (active)
O=C(CNS(=O)(=O)c1ccc(Br)s1)N1CCC2(CC1)OCCO2	–	2820 nM (active)
C[C@H](N)[C@@H](O)c1ccccc1	20.9% [at 25.6 µM] (inactive)	–
CCNC[C@H](O)c1cccc(O)c1	–	inactive

SMILES	activity, negative = inhibition	AC50
COc1cc2c(cc1OC)[C@H](C)NCC2	–	inactive
Oc1ccc2c3c1O[C@H]1c4oc5ccccc5c4C[C@]4(O)[C@H](C2)N(CC2CC2)CC[C@@]314	–	inactive
N#CC(C#N)=Cc1cc(O)c(O)c(O)c1	–	inactive
CC(O)(CS(=O)(=O)c1cccc(C(F)(F)F)c1)C(=O)Nc1ccc(C(F)(F)F)cc1 (centres undefined)	–	794 nM (active)
COCCNC(=S)NC1CC2CCCC(C1)N2Cc1cccs1 (centres undefined)	–	inactive
COc1cc(C(=O)OC2C[C@H]3CC[C@@H](C2)N3C)ccc1O (some centres undefined)	–	inactive
C[C@H]1CCCC=CC2C[C@H](O)C[C@@H]2[C@H](O)/C=C\C(=O)O1 (some centres undefined)	–	inactive
NCCCNCCSP(=O)(O)O	–	inactive
C=C(C)[C@H]1Cc2c(ccc3c2O[C@H]2COc4cc(OC)c(OC)cc4[C@@H]2C3=O)O1	–	2510 nM (active)
CP(=O)(O)CCCN	–	inactive
CN(C)[C@H]1C(=O)C(C(N)=O)=C(O)[C@]2(O)C(=O)C3=C(O)c4c(O)cccc4[C@@](C)(O)[C@H]3C[C@@H]12	–	inactive
Cc1ncsc1CCCl	–	7940 nM (active)
CC[C@@](O)(C(=O)O)c1cc2n(c(=O)c1CO)Cc1cc3ccccc3nc1-2	16.3% [at 11.4 µM] (inactive)	–
CN1C(=O)CCS(=O)(=O)[C@@H]1c1ccc(Cl)cc1	–	inactive
C[C@]12N[C@H](Cc3ccccc31)c1ccccc12	–	inactive
CC1=NN=C(c2ccc(N)cc2)c2cc3c(cc2C1)OCO3	–	inactive and 7.94 µM (active)
COc1cc2c(cc1OC)[C@@H]1C(=O)c3ccc4c(c3O[C@@H]1CO2)C=CC(C)(C)O4	–	5010 nM (active)
CCCn1c(C)c(C(=O)c2cccc3ccccc23)c2ccccc21	–	10000 nM (active)
CC1(C)N(O)C(c2ccc(C(=O)O)cc2)=[N+]([O-])C1(C)C	–	inactive
CC1=C(O)C(=O)[C@H]2O[C@@H]2C1=O	–	158 nM (active)

SMILES	activity, negative = inhibition	AC50
COC(=O)c1cc2c(cn1)[nH]c1ccccc12	–	3980 nM (active)
COc1cc2c(cc1OC)[C@@]13CCN4CC5=CCO[C@H](CC(=O)O)[C@@H]([C@H]1N2)[C@H]5C[C@H]43	-11.9% [at 11.4 µM] (inactive)	–
O=C1NC(=S)NC(=O)C1=Cc1cccc2cc3ccccc3cc12	-39.2% [at 11.4 µM] (inactive)	–
CO[C@@H]1CC=C2CCN3CCC4=C(CC(=O)OC4)[C@]23C1	–	inactive
CCn1cc(C(=O)O)c(=O)c2cc3c(cc21)OCO3	–	inactive
CCOC(=O)c1ncn2c1CN(C)C(=O)c1cc(F)ccc1-2	–	1580 nM (active)
O=C(CNS(=O)(=O)c1cccs1)N1CCC2(CC1)OCCO2	–	7080 nM (active)
C[C@H](Br)CN(C[C@H](C)Br)c1ccc2c(c1)Cc1ccccc1-2	–	2510 nM (active)
c1ccc(N2CC3(CCNCC3)C2)cc1	–	inactive
CC(=O)NBr	–	inactive
CN1[C@@H]2CC[C@H]1CC(O)C2 (some centres undefined)	–	inactive
COCC(=O)N1CCC2(CCCN(Cc3ccncc3)C2)CC1	–	inactive
c1ccc2nc(N3CCNCC3)ccc2c1	–	inactive
NC[C@H](O)c1ccc(O)cc1	–	inactive
O=C(O)c1cc[c]([Hg][S]c2ncnc3nc[nH]c23)cc1	–	631 nM (active)
CCCC(=O)Nc1ccc(N2CCN(CC)CC2)c(Cl)c1	–	inactive
O=C(NCP(=O)(O)O)c1cccnc1	26.5% [at 11.4 µM] (inactive)	–
CCCCN(CCCC)CCC(O)c1cc2c(Cl)cc(Cl)cc2c2cc(C(F)(F)F)ccc12 (centres undefined)	–	inactive
CC[N+](CC)(CCCNC1=CC(=O)C(NCCC[N+](CC)(CC)Cc2ccccc2)=CC1=O)Cc1ccccc1	–	inactive
